Reference: PubChem BioAssay (Tox21)
A number with no mark means an inactive call. Inconclusive results are not listed. Entries that show only a call come without a potency. Calls of active or inactive are those of the source. Unless noted, calls come from the whole dose curve; as a rule, active = well fitted curve in the direction sought with a large enough effect in the repeat runs; inconclusive = weak or mixed curves; inactive = no such curve, though single readings can be large; an effect the other way counts as inactive or inconclusive.

What was measured:
[1] = target: Acetylcholinesterase (Homo sapiens) (UniProt P22303); assay: Acetylcholinesterase (AChE) small molecule antagonists: enzyme-based qHTS assay (AID 1347397; calls by dose curve; note: nearly all actives have a fitted effect of over 55% in size); conditions: Potency: AChE enzyme activity inhibition
Sequence of Acetylcholinesterase (Homo sapiens) (P22303 whole entry, looked up): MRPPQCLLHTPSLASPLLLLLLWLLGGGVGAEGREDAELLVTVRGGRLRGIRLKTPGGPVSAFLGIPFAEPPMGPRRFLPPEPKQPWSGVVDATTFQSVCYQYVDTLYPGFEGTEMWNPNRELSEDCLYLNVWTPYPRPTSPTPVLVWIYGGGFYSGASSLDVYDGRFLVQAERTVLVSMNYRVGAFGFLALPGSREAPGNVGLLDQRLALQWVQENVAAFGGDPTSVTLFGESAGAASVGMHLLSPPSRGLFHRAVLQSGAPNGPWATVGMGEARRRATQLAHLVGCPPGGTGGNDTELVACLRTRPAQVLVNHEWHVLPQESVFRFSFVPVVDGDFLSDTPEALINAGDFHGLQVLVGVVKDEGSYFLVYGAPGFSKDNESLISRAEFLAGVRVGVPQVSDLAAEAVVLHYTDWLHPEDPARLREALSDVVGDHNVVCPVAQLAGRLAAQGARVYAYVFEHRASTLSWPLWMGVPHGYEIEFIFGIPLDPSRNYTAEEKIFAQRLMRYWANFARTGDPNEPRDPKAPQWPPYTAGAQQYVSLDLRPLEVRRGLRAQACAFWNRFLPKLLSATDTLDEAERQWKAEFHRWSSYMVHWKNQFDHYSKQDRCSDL
Outline: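 Compound or DMSO vehicle was pin-transferred onto recombinant human AChE (50 mU/mL as dispensed) and left 30 min at room temperature. Acetylthiocholine with DTNB then started the reaction, read colorimetrically 10 min later.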

[2] = target: Acetylcholinesterase (Homo sapiens) (UniProt P22303); assay: Acetylcholinesterase (AChE) small molecule antagonists: fluorescence cell-based qHTS assay (AID 1347398; calls by dose curve; note: nearly all actives have a fitted effect of over 50% in size); conditions: Potency: AChE activity
Outline: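 Using neuroblastoma SH-SY5Y cells as the enzyme source, test chemicals are preincubated 30 min at 37 C; AChE-driven acetylthiocholine cleavage is then quantified by thiocholine-dependent Thiolite Green fluorescence after 40 min at room temperature.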

[3] = target: Acetylcholinesterase (Homo sapiens) (UniProt P22303); assay: Acetylcholinesterase (AChE) small molecule antagonists: enzyme-based qHTS assay with human liver microsomes (AID 1347399; calls by dose curve; note: nearly all actives have a fitted effect of over 60% in size); conditions: Potency: qHTS inhibition
Outline: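 Recombinant human AChE (50 mU/mL in the enzyme mix) and human liver microsomes (0.25 mg/mL final) were preincubated with compound and NADPH (0.25 mg/mL final) for 30 min at 37 C. Acetylthiocholine/DTNB was then added; thiocholine was read colorimetrically after 10 min at room temperature.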

[4] = target: Cytochrome P450 2D6 (Homo sapiens) (UniProt P10635); assay: Cytochrome P450 Family 2 Subfamily D Member 6 (CYP2D6) small molecule antagonists: luciferase reporter qHTS assay (AID 1671196); note: nearly all actives have a fitted effect of over 50% in size
Sequence of Cytochrome P450 2D6 (Homo sapiens) (P10635 whole entry, looked up): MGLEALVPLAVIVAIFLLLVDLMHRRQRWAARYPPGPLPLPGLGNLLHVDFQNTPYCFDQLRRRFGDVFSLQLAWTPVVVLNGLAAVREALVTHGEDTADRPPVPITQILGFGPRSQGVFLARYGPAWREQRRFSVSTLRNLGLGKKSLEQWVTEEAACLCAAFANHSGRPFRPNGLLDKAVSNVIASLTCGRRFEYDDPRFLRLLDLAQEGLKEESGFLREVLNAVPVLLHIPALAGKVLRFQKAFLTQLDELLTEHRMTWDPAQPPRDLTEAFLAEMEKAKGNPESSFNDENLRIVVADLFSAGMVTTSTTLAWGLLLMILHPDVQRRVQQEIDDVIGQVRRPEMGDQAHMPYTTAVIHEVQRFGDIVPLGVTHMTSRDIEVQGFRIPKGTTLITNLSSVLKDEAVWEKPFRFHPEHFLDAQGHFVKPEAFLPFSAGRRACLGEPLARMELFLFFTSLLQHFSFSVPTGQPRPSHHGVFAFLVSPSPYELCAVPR
Outline: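 CYP2D6 activity was followed as luminescence from its luciferin product after a 1 h NADPH-driven reaction at room temperature. Enzyme-substrate mix and compound were pre-incubated for 10 min, and the signal was read 20 min after adding detection reagent.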

[5] = target: Cytochrome P450 2C9 (Homo sapiens) (UniProt P11712); assay: Cytochrome P450 Family 2 Subfamily C Member 9 (CYP2C9) small molecule antagonists: luciferase reporter qHTS assay (AID 1671198); note: nearly all actives have a fitted effect of over 50% in size
Sequence of Cytochrome P450 2C9 (Homo sapiens) (P11712 whole entry, looked up): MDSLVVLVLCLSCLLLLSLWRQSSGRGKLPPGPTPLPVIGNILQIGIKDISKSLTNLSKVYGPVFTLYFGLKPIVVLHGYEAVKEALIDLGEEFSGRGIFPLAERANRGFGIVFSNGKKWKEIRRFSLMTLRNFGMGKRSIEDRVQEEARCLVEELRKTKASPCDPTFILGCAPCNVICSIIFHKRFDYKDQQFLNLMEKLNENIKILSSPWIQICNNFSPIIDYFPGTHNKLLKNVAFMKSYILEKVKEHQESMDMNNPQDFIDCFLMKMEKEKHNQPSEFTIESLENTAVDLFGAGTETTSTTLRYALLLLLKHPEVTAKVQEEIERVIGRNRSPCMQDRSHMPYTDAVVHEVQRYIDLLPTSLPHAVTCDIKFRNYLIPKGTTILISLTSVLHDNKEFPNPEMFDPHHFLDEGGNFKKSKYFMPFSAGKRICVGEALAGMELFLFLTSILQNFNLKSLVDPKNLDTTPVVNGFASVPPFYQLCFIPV
Outline: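 CYP2C9 activity was measured with a P450-Glo proluciferin substrate. Enzyme–substrate mix was held with compound for 10 min at room temperature, then NADPH regeneration solution was added for 1 h at 37C. Luciferin product was read as luminescence.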

[6] = target: Cytochrome P450 3A4 (Homo sapiens) (UniProt P08684); assay: Cytochrome P450 Family 3 Subfamily A Member 4 (CYP3A4) small molecule antagonists: luciferase reporter qHTS assay (AID 1671201); note: nearly all actives have a fitted effect of over 50% in size
Sequence of Cytochrome P450 3A4 (Homo sapiens) (P08684 whole entry, looked up): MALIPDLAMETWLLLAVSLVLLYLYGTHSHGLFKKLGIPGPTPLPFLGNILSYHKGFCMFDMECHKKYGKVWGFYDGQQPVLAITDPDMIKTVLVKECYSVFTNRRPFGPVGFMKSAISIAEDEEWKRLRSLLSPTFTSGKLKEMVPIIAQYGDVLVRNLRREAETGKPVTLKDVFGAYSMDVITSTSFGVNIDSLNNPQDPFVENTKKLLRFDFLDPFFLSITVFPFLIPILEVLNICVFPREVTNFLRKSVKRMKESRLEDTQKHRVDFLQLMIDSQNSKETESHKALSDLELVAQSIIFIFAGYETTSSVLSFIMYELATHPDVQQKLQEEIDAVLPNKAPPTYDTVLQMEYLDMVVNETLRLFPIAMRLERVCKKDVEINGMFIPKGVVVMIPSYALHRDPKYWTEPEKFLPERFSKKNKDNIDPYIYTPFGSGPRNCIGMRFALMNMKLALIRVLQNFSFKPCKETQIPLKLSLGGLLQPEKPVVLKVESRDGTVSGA
Outline: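 Inhibition of CYP3A4 is measured as loss of light: the enzyme converts a proluciferin substrate to luciferin, detected luminescently. Reaction ran 1 h at room temperature with NADPH regeneration after a 10 min compound preincubation.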

[7] = target: Cytochrome P450 2C19 (Homo sapiens) (UniProt P33261); assay: Cytochrome P450 Family 2 Subfamily C Member 19 (CYP2C19) small molecule antagonists: luciferase reporter qHTS assay (AID 1671197); note: nearly all actives have a fitted effect of over 65% in size
Sequence of Cytochrome P450 2C19 (Homo sapiens) (P33261 whole entry, looked up): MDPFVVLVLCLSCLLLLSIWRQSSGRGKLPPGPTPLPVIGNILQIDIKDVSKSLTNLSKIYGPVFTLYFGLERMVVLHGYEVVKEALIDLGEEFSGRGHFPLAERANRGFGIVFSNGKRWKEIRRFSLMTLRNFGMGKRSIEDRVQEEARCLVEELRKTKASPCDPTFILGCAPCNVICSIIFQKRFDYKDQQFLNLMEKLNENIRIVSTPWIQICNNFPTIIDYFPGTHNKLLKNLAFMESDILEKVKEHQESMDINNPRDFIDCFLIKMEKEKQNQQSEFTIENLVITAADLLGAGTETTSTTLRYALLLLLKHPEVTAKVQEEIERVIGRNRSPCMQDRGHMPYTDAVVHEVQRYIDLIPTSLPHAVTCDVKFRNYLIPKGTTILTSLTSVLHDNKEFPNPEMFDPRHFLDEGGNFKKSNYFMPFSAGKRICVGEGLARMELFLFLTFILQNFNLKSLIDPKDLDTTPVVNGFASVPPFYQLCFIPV
Outline: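 Light output is proportional to CYP2C19 activity: proluciferin substrate is converted to luciferin, then detected by a luciferin detection reagent that also stops the 1 h, 37C NADPH-driven reaction. Ketoconazole serves as positive control.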

[8] = target: Cytochrome P450 1A2 (Homo sapiens) (UniProt P05177); assay: Cytochrome P450 Family 1 Subfamily A Member 2 (CYP1A2) small molecule antagonists: luciferase reporter qHTS assay (AID 1671199); note: nearly all actives have a fitted effect of over 50% in size
Sequence of Cytochrome P450 1A2 (Homo sapiens) (P05177 whole entry, looked up): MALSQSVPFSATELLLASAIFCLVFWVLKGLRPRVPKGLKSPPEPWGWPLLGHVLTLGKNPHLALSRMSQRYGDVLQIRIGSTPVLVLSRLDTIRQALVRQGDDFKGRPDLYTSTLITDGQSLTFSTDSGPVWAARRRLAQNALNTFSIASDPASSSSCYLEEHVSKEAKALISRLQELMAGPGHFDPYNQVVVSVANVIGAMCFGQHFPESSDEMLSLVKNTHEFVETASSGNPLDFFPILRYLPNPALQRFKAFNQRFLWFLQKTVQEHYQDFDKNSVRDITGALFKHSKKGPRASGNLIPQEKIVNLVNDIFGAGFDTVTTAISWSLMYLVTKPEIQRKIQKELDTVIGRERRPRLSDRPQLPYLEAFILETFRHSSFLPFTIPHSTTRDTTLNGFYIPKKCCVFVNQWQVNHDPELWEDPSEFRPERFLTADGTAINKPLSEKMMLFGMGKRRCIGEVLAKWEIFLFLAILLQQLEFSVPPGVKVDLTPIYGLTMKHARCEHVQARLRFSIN
Outline: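 Luminescence from luciferin formed by CYP1A2 from a proluciferin substrate, read 20 min after detection reagent. Compound was pre-incubated 10 min with enzyme-substrate, and reaction started with NADPH regeneration solution for 1 h at room temperature; furafylline control.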

[9] = target: Voltage-gated inwardly rectifying potassium channel KCNH2 (Homo sapiens) (UniProt Q12809); assay: Human Ether-a-go-go-Related Gene (hERG) channel small molecule antagonists: fluorescence cell-based qHTS assay (AID 1671200); note: nearly all actives have a fitted effect of over 50% in size
Sequence of Voltage-gated inwardly rectifying potassium channel KCNH2 (Homo sapiens) (Q12809 whole entry, looked up): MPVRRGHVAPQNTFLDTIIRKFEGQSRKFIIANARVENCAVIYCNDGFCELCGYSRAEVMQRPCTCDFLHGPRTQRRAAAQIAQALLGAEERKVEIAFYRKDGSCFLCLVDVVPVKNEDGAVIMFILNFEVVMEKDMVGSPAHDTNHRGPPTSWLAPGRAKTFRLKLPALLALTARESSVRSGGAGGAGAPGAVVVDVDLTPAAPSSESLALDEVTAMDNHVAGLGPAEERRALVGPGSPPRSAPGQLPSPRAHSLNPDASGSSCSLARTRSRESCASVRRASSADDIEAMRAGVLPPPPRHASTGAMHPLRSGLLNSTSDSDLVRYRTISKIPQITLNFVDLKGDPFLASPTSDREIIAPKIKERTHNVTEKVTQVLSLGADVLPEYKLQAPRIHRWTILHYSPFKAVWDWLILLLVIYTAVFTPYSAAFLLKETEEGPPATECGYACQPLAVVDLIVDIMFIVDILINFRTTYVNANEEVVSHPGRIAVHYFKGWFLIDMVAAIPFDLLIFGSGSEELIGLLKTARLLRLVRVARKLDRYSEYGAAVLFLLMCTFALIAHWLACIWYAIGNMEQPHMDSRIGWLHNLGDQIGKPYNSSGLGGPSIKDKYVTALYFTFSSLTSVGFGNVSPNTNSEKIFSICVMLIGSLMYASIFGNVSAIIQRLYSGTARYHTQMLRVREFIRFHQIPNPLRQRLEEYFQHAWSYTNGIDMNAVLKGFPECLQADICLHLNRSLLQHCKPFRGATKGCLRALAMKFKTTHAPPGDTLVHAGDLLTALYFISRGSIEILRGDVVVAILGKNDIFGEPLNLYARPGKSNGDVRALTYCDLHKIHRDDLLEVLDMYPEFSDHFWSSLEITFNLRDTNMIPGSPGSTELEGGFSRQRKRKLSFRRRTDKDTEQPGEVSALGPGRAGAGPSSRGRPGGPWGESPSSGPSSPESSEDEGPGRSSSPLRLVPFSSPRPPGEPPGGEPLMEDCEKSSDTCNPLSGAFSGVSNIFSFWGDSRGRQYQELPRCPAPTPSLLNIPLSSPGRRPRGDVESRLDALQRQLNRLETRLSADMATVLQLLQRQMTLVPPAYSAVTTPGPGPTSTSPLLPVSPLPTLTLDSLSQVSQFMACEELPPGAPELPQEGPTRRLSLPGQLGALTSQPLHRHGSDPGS
Outline: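 Quantitative HTS in hERG-U2OS cells: thallium entry through the channel reports activity, read as continuous 480/540 nm fluorescence over 2 min after stimulus addition.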
Potency is the fitted concentration of half-maximal effect.

Compound | Potency [1] | Potency [2] | Potency [3] | Potency [4] | Potency [5] | Potency [6] | Potency [7] | Potency [8] | Potency [9]
Oc1c(Cl)cccc1Cl | inactive | inactive | inactive | inactive | inactive | inactive |  |  | 
CCS(=O)(=O)C(C)(C)S(=O)(=O)CC | inactive | inactive | inactive |  | inactive | inactive | inactive | inactive | inactive
COC(=O)C(C)Oc1ccc(Oc2ccc(Cl)cc2Cl)cc1 (configuration not stated) | inactive | inactive | inactive | inactive | 31.7 µM (active) | inactive |  |  | 38.9 µM (active)
CCCCOC(=O)c1ccccc1C(=O)O | inactive | inactive | inactive | inactive |  | inactive |  | inactive | inactive
CC(N)=S | inactive | inactive | inactive | inactive |  | inactive |  |  | inactive
Clc1cccc(N2CCNCC2)c1 | inactive | inactive | inactive | 5.49 µM (active) | inactive | inactive |  |  | inactive
C[C@H]1CCC[C@H](O)CCCCCc2cc(O)cc(O)c2C(=O)O1 | inactive | inactive | inactive |  | 31.9 µM (active) |  | 22.6 µM (active) | 35.8 µM (active) | 
CCSC(=O)N(CC)C1CCCCC1 | inactive | inactive | inactive | inactive |  | inactive |  | inactive | 
O=[N+]([O-])c1ccc(CBr)cc1 | inactive | inactive | inactive | inactive | inactive | inactive |  |  | inactive
C[C@]1(O)CC[C@H]2[C@@H]3CCC4=CC(=O)CC[C@]4(C)[C@@]3(F)[C@@H](O)C[C@@]21C | inactive | inactive | inactive | inactive |  |  |  |  | inactive
Cc1ccccc1CO[C@@H]1C[C@@]2(C(C)C)CC[C@]1(C)O2 | inactive | inactive | inactive |  | 22.4 µM (active) | 3.99 µM (active) | 5.64 µM (active) | 20 µM (active) | inactive
Cc1ncc(CNC(=O)N(CCCl)N=O)c(N)n1 | inactive | inactive | inactive | inactive |  |  |  |  | inactive
Cc1cc(C)c(C(=O)P(=O)(C(=O)c2c(C)cc(C)cc2C)c2ccccc2)c(C)c1 | inactive | inactive | inactive |  | 35.6 µM (active) | 25.2 µM (active) | 35.6 µM (active) | 71 µM (active) | inactive
N#CCNCC#N | inactive | inactive | inactive | inactive | inactive |  |  |  | inactive
COc1cc(OC)nc(NC(=O)NS(=O)(=O)c2ncccc2OCC(F)(F)F)n1 | inactive | inactive | inactive | inactive |  |  |  |  | inactive
CC(C)[N+](=O)[O-] | inactive | inactive | inactive | inactive | inactive | inactive |  |  | inactive
CCOC(=O)/C=C(C)/C=C/C[C@@H](C)CCCC(C)C | inactive | inactive | inactive |  | 15.9 µM (active) |  | 28.3 µM (active) |  | 
CC(=O)Nc1cc([As](=O)(O)O)ccc1O | inactive | inactive | inactive |  | inactive | inactive | inactive | inactive | inactive
[As]#[In] | inactive | inactive | inactive | inactive |  | inactive |  | inactive | inactive
CC1=NNC(=O)N(/N=C/c2cccnc2)C1 | inactive | inactive | inactive | inactive |  | inactive |  | 35.6 µM (active) | inactive
OC(c1ccccc1)(c1ccccc1)C1CCNCC1 | inactive | inactive | inactive | 12.3 µM (active) | inactive | inactive |  |  | 
CCOP(=S)(OCC)SCSP(=S)(OCC)OCC | 63.3 µM (active) | 35.6 µM (active) | 17.8 µM (active) | 35.6 µM (active) | 0.796 µM (active) | 1.26 µM (active) |  | 15.9 µM (active) | 
Cc1cnc[nH]1 | inactive | inactive | inactive | 34.2 µM (active) |  |  |  |  | inactive
CCOC(=O)C1(c2ccccc2)CCN(CCc2ccc(N)cc2)CC1 | inactive | inactive | inactive | 3.47 µM (active) |  |  |  | inactive | 19 µM (active)
CCC1(c2ccccc2)C(=O)NC(=O)NC1=O | inactive | inactive | inactive | 11.5 µM (active) | inactive | inactive |  |  | inactive

Compound | Potency [1] | Potency [2] | Potency [3] | Potency [4] | Potency [5] | Potency [6] | Potency [7] | Potency [8] | Potency [9]
CNC(=O)Oc1ccc(N(C)C)c(C)c1 | 6.33 µM (active) | 2.24 µM (active) | 39.9 µM (active) |  | inactive | inactive | inactive | 11.2 µM (active) | inactive
CC1(C(=O)Nc2ccc(O)c(Cl)c2Cl)CCCCC1 | inactive | inactive | inactive | 71 µM (active) | 35.6 µM (active) |  |  |  | inactive
CCCCOC(=O)c1ccccc1N | inactive | inactive | inactive | inactive |  |  |  | 8.99 µM (active) | inactive
O=C(O)C(Br)CBr (configuration not stated) | inactive |  | inactive | 36.2 µM (active) |  | inactive | inactive | 64.4 µM (active) | inactive
CNC(=O)O/N=C(\C)SC | 2.83 µM (active) | 1.26 µM (active) | 17.8 µM (active) |  | inactive |  |  | inactive | 
O=C(Cc1ccccc1)OCc1ccccc1 | inactive | inactive | inactive |  |  | inactive | 10.1 µM (active) | 18 µM (active) | inactive
CCC(Cl)[N+](=O)[O-] (configuration not stated) | inactive | inactive | inactive |  | inactive | inactive | inactive |  | inactive
COC(=O)c1c(C(F)F)nc(C(F)(F)F)c(C2=NCCS2)c1CC(C)C | inactive | inactive | inactive |  | 35.6 µM (active) | 2 µM (active) | 5.03 µM (active) | 0.356 µM (active) | inactive
CCOc1nc(C(Cl)(Cl)Cl)ns1 | inactive |  | inactive | inactive |  |  | inactive |  | 
COc1ccc2c(c1OC)CN1CCc3cc4c(cc3C1C2)OCO4 (configuration not stated) | 5.49 µM (active) | 1.38 µM (active) |  | 0.246 µM (active) | 30.9 µM (active) |  | 0.977 µM (active) | 15.5 µM (active) | 
O=C1CN2CCOC2(c2ccccc2Cl)c2cc(Cl)ccc2N1 (configuration not stated) | inactive |  | inactive | 8.71 µM (active) |  |  | 6.17 µM (active) | inactive | 
OC(c1ccc(F)cc1)(c1cncnc1)c1ccccc1Cl (configuration not stated) | inactive | inactive | inactive |  | 20 µM (active) | 0.356 µM (active) | 3.99 µM (active) |  | inactive
CC(=O)[C@H]1CC[C@H]2[C@@H]3CC[C@H]4C[C@H](O)CC[C@]4(C)[C@H]3C(=O)C[C@]12C | inactive |  | inactive |  |  |  |  |  | 
CC1(C)COP(Oc2ccccc2)OC1 | inactive | inactive | inactive |  | inactive | inactive |  |  | inactive
C=C(C)CN(CC)c1c([N+](=O)[O-])cc(C(F)(F)F)cc1[N+](=O)[O-] | inactive |  | inactive | inactive | 31.7 µM (active) | inactive | 28.3 µM (active) | 31.7 µM (active) | 
CC1CN1P(=O)(N1CC1C)N1CC1C (configuration not stated) | inactive | inactive | inactive |  | inactive | inactive | inactive | inactive | inactive
COc1cc(OC)nc(Sc2cccc(Cl)c2C(=O)O)n1 | inactive | inactive | inactive |  |  | inactive | inactive | inactive | inactive
CCCCOP(=O)(O)OCCCC | inactive | inactive | inactive |  |  |  | 56.4 µM (active) | inactive | inactive
O=C1OC(=O)C2C1C1(Cl)C(Cl)=C(Cl)C2(Cl)C1(Cl)Cl (configuration not stated) | inactive |  | inactive | inactive | inactive | inactive | inactive | inactive | inactive
c1cc2c(c(N3CCNCC3)c1)OCCO2 | inactive | inactive | inactive |  | inactive | inactive |  | inactive | inactive
CCCCC(=O)Cl | inactive | inactive | inactive |  | inactive | inactive | inactive |  | inactive
COP(=S)(OC)Oc1c(Cl)cc(C)cc1Cl | inactive |  | inactive | inactive | 8.94 µM (active) | 5.03 µM (active) | 7.1 µM (active) | 8.94 µM (active) | inactive
CCN(Cc1ccc(Cl)nc1)/C(=C/[N+](=O)[O-])NC | inactive |  | inactive | inactive | inactive | inactive | inactive |  | 
Fc1cc(Br)ccc1CBr | inactive |  | inactive | inactive | inactive | inactive | inactive |  | inactive
